Results as given in the antibiotic and cytotoxicity screens of Wong et al. (2023).
The whole screen tested about 39,000 compounds, of which about 3,300 (8.5%) were called active. The sample holds actives, similar compounds and a random draw of the others, so the mix is not that of the screen.

What follows are compounds tested on HepG2 (assay: cytotoxicity call (relative viability < 0.9)). Settings: 10 µM.

Question: `Cc1noc(C)c1NC(=O)Nc1ccc2c(c1)C(=O)N([C@@H](C)CO)C[C@H](C)[C@@H](CN(C)S(=O)(=O)c1ccc(Cl)cc1)OCCCC[C@H](C)O2` was tested. Which cytotoxicity call did it give?
Answer: inactive

Question: For `C[C@@H]1CN([C@@H](C)CO)C(=O)c2cc(NC(=O)Cc3ccccc3)ccc2O[C@H]1CN(C)Cc1ccc(-c2ccccc2)cc1`, which cytotoxicity call is on record?
Answer: active

Question: How did the cytotoxicity call turn out when `C[C@@H]1CCCCO[C@@H](CN(C)Cc2ccccc2)[C@H](C)CN([C@H](C)CO)C(=O)c2cc(NC(=O)NC3CCCCC3)ccc2O1` was run?
Answer: inactive

Question: Which cytotoxicity call does the source give for `C[C@@H]1CN([C@H](C)CO)C(=O)c2cc(NC(=O)Cc3ccccc3)ccc2O[C@@H](C)CCCCO[C@H]1CN(C)Cc1ccc(C(F)(F)F)cc1` here?
Answer: active

Question: With `Cc1ccc(S(=O)(=O)Nc2ccc3c(c2)C(=O)N([C@@H](C)CO)C[C@@H](C)[C@H](CN(C)Cc2ccc(C(F)(F)F)cc2)OCCCC[C@H](C)O3)cc1` as the compound, how does the cytotoxicity call read?
Answer: active

Question: With `CO[C@H]1CN(C)C(=O)c2cc(NS(C)(=O)=O)ccc2OC[C@H](C)N(C(=O)C2CCCCC2)C[C@@H]1C` as the compound, how does the cytotoxicity call read?
Answer: inactive

Question: For `COc1ccccc1NC(=O)N(C)C[C@H]1Oc2ncc(Br)cc2C(=O)N([C@H](C)CO)C[C@H]1C`, which cytotoxicity call is on record?
Answer: inactive

Question: With `CCCNc1nc(=O)c(C)n[nH]1` as the compound, how does the cytotoxicity call read?
Answer: inactive

Question: Which cytotoxicity call does the source give for `C[C@H](CO)N1C[C@H](C)[C@H](CN(C)Cc2ccc(Cl)c(Cl)c2)Oc2c(NS(=O)(=O)c3cccs3)cccc2C1=O` here?
Answer: inactive

Question: Which cytotoxicity call does the source give for `Cc1noc(C)c1NC(=O)Nc1ccc2c(c1)C(=O)N([C@@H](C)CO)C[C@@H](C)[C@@H](CN(C)C(=O)Nc1cccc3ccccc13)O2` here?
Answer: inactive

Question: With `C[C@@H]1CCCCO[C@@H](CN(C)S(=O)(=O)c2ccccc2)[C@H](C)CN([C@@H](C)CO)C(=O)c2cc(NC(=O)C3CCCCC3)ccc2O1` as the compound, how does the cytotoxicity call read?
Answer: inactive

Question: `Cc1cc(C(=O)Nc2cccc3c2O[C@H](CN(C)S(=O)(=O)c2cccs2)[C@@H](C)CN([C@H](C)CO)C3=O)n(C)n1` was tested. Which cytotoxicity call did it give?
Answer: inactive

Question: With `CCO[C@@H]1OC(C(=O)N2CCCCCCC2)=C[C@H](c2coc3ccccc3c2=O)[C@H]1CCCOC(=O)NCCCCCC(=O)NO` as the compound, how does the cytotoxicity call read?
Answer: inactive

Question: `CSCC[C@H]1NC(=O)NC1=O` was tested. Which cytotoxicity call did it give?
Answer: inactive

Question: With `Cc1ccc(S(=O)(=O)N(C)C[C@H]2Oc3ccc(NC(=O)CCN4CCOCC4)cc3C(=O)N([C@@H](C)CO)C[C@@H]2C)cc1` as the compound, how does the cytotoxicity call read?
Answer: active

Question: How did the cytotoxicity call turn out when `NCCC[C@@H](N)CC(=O)NC[C@H]1NC(=O)[C@@H](CO)NC(=O)[C@@H](N)CNC(=O)[C@H]([C@H]2CCN=C(N)N2)NC(=O)C(C=NC(N)=O)NC1=O` (stereo not given in full) was run?
Answer: inactive

Question: How did the cytotoxicity call turn out when `C[C@H](CO)N1C[C@H](C)[C@H](CN(C)Cc2ccc(Cl)c(Cl)c2)Oc2c(NC(=O)Nc3ccc(F)cc3)cccc2C1=O` was run?
Answer: inactive

Question: For `Cc1cccc(NC(=O)Nc2ccc3c(c2)C(=O)N(C)[C@@H]2CC[C@H](CC(=O)NCc4ccccc4Cl)O[C@H]2CO3)c1`, which cytotoxicity call is on record?
Answer: inactive
